NOD2 RIPK2 PPI: inhibitors of human NOD2-RIPK2 interaction; O43353; CHO BLA complementation NOD2-RIPK2, CCF4 ratio; inhibition, % at 4.98 µM; 0.38% of 360,000 active; AID 624267; in the data active means inhibition above about 21%;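 further: 0% = vehicle only and 100% = reference blocker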
Target sequence (O43353 whole entry, looked up): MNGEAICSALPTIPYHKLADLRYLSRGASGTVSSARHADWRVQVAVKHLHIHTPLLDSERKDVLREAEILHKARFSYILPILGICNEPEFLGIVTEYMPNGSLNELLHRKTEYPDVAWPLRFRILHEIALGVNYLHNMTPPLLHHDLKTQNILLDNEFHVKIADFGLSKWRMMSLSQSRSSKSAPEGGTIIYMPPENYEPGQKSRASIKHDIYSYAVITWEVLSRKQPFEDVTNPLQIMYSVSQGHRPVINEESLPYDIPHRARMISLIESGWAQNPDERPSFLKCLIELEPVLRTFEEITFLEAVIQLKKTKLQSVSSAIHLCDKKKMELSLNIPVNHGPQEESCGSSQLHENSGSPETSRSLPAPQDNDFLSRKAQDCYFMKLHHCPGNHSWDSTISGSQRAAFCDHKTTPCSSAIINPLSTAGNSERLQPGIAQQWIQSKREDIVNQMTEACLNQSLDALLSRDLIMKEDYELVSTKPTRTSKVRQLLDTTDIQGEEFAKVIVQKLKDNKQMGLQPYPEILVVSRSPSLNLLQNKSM
TLR4 MyD88 comp: inhibitors of human TLR4-MyD88 binding; O00206+Q99836; AID 861; HeLa CL3-4 TLR4/MyD88 BLA complementation, FRET ratio; inhibition, % at 8.4 µM; 0.18% of 200,000 active; in the data active means inhibition above about 25%;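 further: 0% = vehicle and 100% = reference inhibitor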
GC-A act: GC-A (human) enzyme activation | P16066 | HEK293 GC-A cells, cGMP TR-FRET, EC30 ANP; 0% at EC30 ANP, 100% saturating ANP | activation, % at 10 µM | 0.14% of 370,000 active | AID 1671463; in the data active means activation above about 40%
TLR9-MyD88 inh: inhibitors of human TLR9-MyD88 binding | Q9NR96+Q99836 | CHO BLA complementation TLR9-MyD88, CCF4 FRET ratio | inhibition, % at 4.98 µM | 0.21% of 340,000 active;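 active means inhibition above the mean over all tested compounds plus 3 SD, cut at about 21% in these data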;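 further: 0% = DMSO only wells and 100% = clavulanate BLA inhibitor control wells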
GC-B act: GC-B (human) receptor activation; P20594; HEK293-GC-B cells, CNP EC30, cGMP TR-FRET; 0% at EC30 CNP, 100% saturating CNP; activation, % at 10 µM; 0.11% of 370,000 active; AID 1920062;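 active means activation at 10 µM reaching about 35% in either raw or pattern-adjusted values, limit read from the data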
Neddyl block: cullin neddylation inhibition | P61081+Q13564 | TR-FRET cullin neddylation, biochemical | inhibition, % at 25 µM | 0.58% of 360,000 active | AID 651699; in the data active means inhibition above about 36%
The depositor's hits bear a star; nt = not tested or not shown. Shown are actives, neighbours in structure and some others; about 1.2% of the full set was active somewhere.

SMILES	NOD2 RIPK2 PPI	TLR4 MyD88 comp	GC-A act	TLR9-MyD88 inh	GC-B act	Neddyl block
CN1/C(=C\C=C\C2=[N+](C)c3ccc4ccccc4c3C2(C)C)C(C)(C)c2ccccc21	nt	-7.9	nt	nt	nt	nt
Cc1ccccc1N1C(=O)NC(=O)/C(=C\c2cnn(-c3ccccc3)c2)C1=O	0.8	1.7	44.9*	10.8	9.8	-9.2
COc1cccc(C(c2nnnn2C(C)(C)C)N2CCC3(CC2)C(=O)NCN3c2ccccc2)c1OC (stereo not drawn)	0.8	nt	-3.6	nt	-6.0	15.7
Cc1ccccc1-n1c(O)c(/C=N/Nc2nc3c(c(=O)n(C)c(=O)n3C)n2C)c(=O)[nH]c1=S	5.2	-3.6	-4.1	-7.8	5.8	5.0
CCN(CC)C(=O)Cn1cc(/C=C2\C(=O)NC(=O)N(c3ccccc3F)C2=O)c2ccccc21	0.7	nt	43.7*	-0.3	15.7	7.1
COc1cccc(NC2=NCCS2)c1	nt	nt	3.0	nt	-0.2	nt
O=C1NC(=O)C(=Cc2ccc(-c3ccc(F)cc3O)o2)C(=O)N1	7.9	nt	57.3*	7.6	22.4	-5.5
CCOC(=O)c1c(N)n(Cc2ccc(OC)cc2)c2nc3ccccc3nc12	nt	-4.1	46.0*	nt	44.1*	nt
Cc1cc(N2CCNC[C@H]2C)ccc1N1CC[C@H](O)C1	nt	nt	-1.8	nt	-1.0	nt
CCCC(=O)N1c2ccc(Cl)cc2C(c2ccccc2)=NCC1C(=O)NC(C)(C)C (stereo not drawn)	nt	nt	-20.2	nt	-20.0	nt
CCOC(=O)c1c(N)n(CCCOC(=O)c2ccco2)c2nc3ccccc3nc12	2.5	0.5	-0.3	-4.8	-1.6	nt
O=C1NC(=O)C(=Cc2ccc(Sc3ccccc3)o2)C(=O)N1	-1.2	nt	51.3*	2.0	49.0*	12.7
O=C(NC(CCC(O)CO)P(=O)(Oc1ccccc1)Oc1ccccc1)OCc1ccccc1 (stereo not drawn)	nt	nt	-9.4	nt	-4.8	nt
O=c1c2ccccc2nc(/C=C/c2ccc3c(c2)OCO3)n1-c1ccccc1	2.1	0.3	-8.1	4.6	-3.9	23.1
CN1C(=O)C(=Cc2ccc(Sc3ccccc3)o2)C(=O)N(C)C1=O	-11.0	8.1	46.3*	5.9	26.9	3.1
Cc1c(C(=O)Nc2ccccc2)c2cc(O)ccc2n1Cc1ccccc1	-2.0	nt	61.3*	-1.1	-2.9	-0.5
CCCCCCCCn1sccc1=O	14.9	nt	49.2*	0.7	13.5	1.9
O=C1CC=C2C3CC4N(CCC45c4cc(O)c(O)cc4N1C25)CC3=CCBr (stereo not drawn)	2.5	nt	-4.8	-2.6	-7.1	48.7*
COc1ccc(NC2Oc3cc4c(cc3C(c3cc(OC)c(OC)c(OC)c3)C2C)OCO4)cc1 (stereo not drawn)	-7.1	nt	-4.5	5.5	-0.6	-0.8
COCCCn1c(N)c(C(=O)OCCOC)c2nc3ccccc3nc21	-10.8	-13.1	-0.7	-5.5	1.3	nt
CC(=O)c1ccc2c(c1)C1C(Cl)C(Sc3ccccc3[N+](=O)[O-])CC1C(c1ccccc1[N+](=O)[O-])N2 (stereo not drawn)	4.8	8.3	-0.5	-1.4	74.8*	3.3
O=S(=O)(c1ccc(Cl)cc1)N1Cc2ccc(Br)cc2-n2nncc2C1	nt	nt	-9.3	nt	-4.6	nt
COc1cc(/C=C/c2nc3ccccc3c(=O)n2-c2ccc(O)cc2)ccc1O	9.9	nt	12.6	13.5	35.4*	-2.7
Fc1ccc(N2Cc3ccccc3-n3nncc3C2)cc1	4.2	nt	4.4	nt	1.4	2.4
CCN1/C(=C/C=C/C2=[N+](CC)c3ccccc3C2(C)C)C(C)(C)c2ccccc21	9.4	nt	18.8	-18.4	42.7*	-37.1
SMILES	NOD2 RIPK2 PPI	TLR4 MyD88 comp	GC-A act	TLR9-MyD88 inh	GC-B act	Neddyl block
O=C(c1ccccc1)N1Cc2cc(Br)ccc2-n2nncc2C1	nt	nt	-2.2	nt	2.1	nt
CCn1c(C)cc(/C=C2\C(=O)NC(=O)N(c3ccccc3C)C2=O)c1C	0.5	-3.2	1.9	1.4	-2.5	-9.3
COC1C(O)C(C)OC(OC2C(Oc3cccc4c(O)c5c(=O)oc6ccc(C)c7c(=O)oc(c34)c5c67)OC(C)C(O)C2O)C1O (stereo not drawn)	-8.5	nt	6.9	2.1	2.1	40.5*
O=C(NCCN1CCC2(CC1)C(=O)NCN2c1cccc(F)c1)c1ccc2ccccc2c1	1.4	nt	-10.0	nt	-10.1	-12.3
CC(=O)c1c(C)n(Cc2ccccc2Cl)c2ccc(O)cc12	-14.7	-2.9	83.3*	2.6	9.9	4.2
COCCOC(=O)c1c(N)n(Cc2ccco2)c2nc3ccccc3nc12	5.2	-12.7	-0.2	-0.7	-0.1	nt
Clc1ccc(C(c2ccc(Cl)cc2)n2cc[n+](CC(OCc3ccc(Cl)cc3Cl)c3ccc(Cl)cc3Cl)c2)cc1 (stereo not drawn)	20.7	nt	-32.4	28.4*	-14.1	12.1
COC(=O)C1CN(C#N)N(c2ccc(Cl)cc2)C12c1ccccc1-c1ccccc12 (stereo not drawn)	57.8*	4.2	nt	9.5	nt	7.4
COCCOC(=O)c1c(N)n(Cc2ccc(OC)cc2)c2nc3ccccc3nc12	-1.9	13.8	47.3*	5.6	46.9*	nt
Cc1cccc(C(C)c2cnc[nH]2)c1C (stereo not drawn)	nt	nt	4.9	nt	-2.6	nt
CC(=O)c1ccc2c(c1)C1C(Cl)C(Sc3ccccc3[N+](=O)[O-])CC1C(c1ccccc1)N2 (stereo not drawn)	-1.8	-3.7	-11.9	-3.8	-11.0	-23.8
CC(=O)c1c(C)n(CC2CCCO2)c2ccc(O)cc12 (stereo not drawn)	3.2	8.0	2.8	-3.5	3.5	2.7
Cn1c(=O)c2c(nc(N/N=C/c3c(O)n(C4CCCCC4)c(=S)[nH]c3=O)n2C)n(C)c1=O	-7.1	nt	-7.8	6.8	-0.7	42.3*
COC(=O)c1c(N)n(Cc2ccc(OC)cc2)c2nc3ccccc3nc12	5.2	-4.7	47.9*	-7.0	43.0*	nt
Cc1ccc(-c2cc(-c3ccc(C)cc3)[n+](-c3ccc(C(=O)O)cc3)c(-c3ccc(C)cc3)c2)cc1	2.2	nt	-0.9	-7.5	1.2	35.9*
COC(=O)c1c(C)n(Cc2ccco2)c2ccc(O)cc12	-7.3	-7.4	46.8*	-3.7	-7.7	15.3
Cc1ccc2c(C)c3ccc4ccccc4c3c[n+]2c1	-21.7	nt	-17.9	5.9	-21.2	64.2*
CCCCN1CCN(C(=O)COc2cc(=O)n(C)c3ccccc23)CC1	nt	nt	-0.8	nt	-4.5	nt
O=C(O)CCl	nt	nt	3.7	nt	3.4	nt
